# Reference: the supplement of paper PMC8728848
# Changes are numbered by the printed parent chain. The entries come from a sample that favours the strongest signals as a whole.
# B1: ZG16p (Homo sapiens), O60844 (protein)
# chain: ARSSSYSGEYGGGGGKRFSHSGNQLDGPITALRVRVNTYYIVGLQVRYGKVWSDYVGGRNGDLEEIFLHPGESVIQVSGKYKWYLKKLLFVTDKGRYLSFGKDSGTSFNAVPLHPNTVLRFISGRSGSLINAIGLHWDVYPSSCSRC
# B2: ZG16p (Homo sapiens), O60844 (protein)
# chain: B1 chain with Y84F, N131D
# B3: Cel5A (Cellvibrio mixtus), A0A266Q9Z0 (protein)
# chain: TSVAGCSGVTAWNSTAVYTGGNEVVRNGVKYQAKWWTQGQDPVTNSSADGVWANKGQC
# B4: Cel5A (Clostridium thermocellum), P16218 (protein)
# chain: AVGEKMLDDFEGVLNWGSYSGEGAKVSTKIVSGKTGNGMEVSYTGTTDGYWGTVYSLPDGDWSKWLKISFDIKSVDGSANEIRFMIAEKSINGVGDGEHWVYSITPDSSWKTIEIPFSSFRRRLDYQPPGQDMSGTLDLDNIDSIHFMYANNKSGKFVVDNIKLIGATSDPTPSIKHGDLNFDNAVNSTDLLMLKRYILKSLELGTSEQEEKFKKAADLNRDNKVDSTDLTILKRYLLKAISEIPI
# Experiments:
# Experiment in all cases: glycan array binding signal (z-score within array); higher = stronger binding
# [1] = biological target: Gal(b1-4)GlcNAc(b1-2)Man(a1-6)[GlcNAc(b1-2)Man(a1-3)]Man(b1-4)GlcNAc(b1-4)[Fuc(a1-6)]GlcNAc; settings: glycan notation: IUPAC condensed, linker removed
# How it was run: (§1)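 Glycan array data were curated from 3228 arrays in the Consortium for Functional Glycomics database and kept only where the protein sequence was available. Glycan names were converted to IUPAC-condensed notation, and columns mapping to the same glycan were averaged. The binding signal is a within-array Z-score, averaged across arrays of the same protein sequence at different concentrations or buffers and across linkers. Negative Z-scores can be read as non-binding.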
# [2] = biological target: Gal(b1-4)GlcNAc(b1-2)[Gal(b1-4)GlcNAc(b1-4)]Man(a1-3)[Gal(b1-4)GlcNAc(b1-2)[Gal(b1-4)GlcNAc(b1-6)]Man(a1-6)]Man(b1-4)GlcNAc(b1-4)GlcNAc; settings: glycan notation: IUPAC condensed, linker removed; mutation: D151N
# How it was run: as §1
# [3] = biological target: GlcNAc(b1-2)Man(a1-3)[GlcNAc(b1-2)Man(a1-6)]Man(b1-4)GlcNAc(b1-4)GlcNAc; settings: glycan notation: IUPAC condensed, linker removed; mutation: D151N
# How it was run: as §1
# [4] = biological target: GlcNAc(b1-2)[GlcNAc(b1-4)]Man(a1-3)[GlcNAc(b1-2)Man(a1-6)][GlcNAc(b1-4)]Man(b1-4)GlcNAc(b1-4)GlcNAc; settings: glycan notation: IUPAC condensed, linker removed; mutation: D151N
# How it was run: as §1
# [5] = biological target: HexA(a1-3)GalNAc4S(b1-4)GlcA(b1-3)GalNAc4S(b1-4)GlcA(b1-3)GalNAc4S(b1-4)GlcA(b1-3)GalNAc4S(b1-4)GlcA(b1-3)GalNAc4S(b1-4)GlcA(b1-3)GalNAc4S(b1-4)GlcA(b1-3)GalNAc4S(b1-4)GlcA(b1-3)GalNAc4S; settings: glycan notation: IUPAC condensed, linker removed; mutation: D151N
# How it was run: as §1
# [6] = biological target: Gal(b1-4)GlcNAc(b1-2)Man(a1-6)[Man(a1-3)]Man(b1-4)GlcNAc(b1-4)GlcNAc; settings: glycan notation: IUPAC condensed, linker removed; mutation: Y104F
# How it was run: as §1
# [7] = biological target: Gal(b1-4)GlcNAc(b1-2)[Gal(b1-4)GlcNAc(b1-4)]Man(a1-3)[Fuc(a1-3)[Gal(b1-4)]GlcNAc(b1-2)Man(a1-6)]Man(b1-4)GlcNAc(b1-4)GlcNAc; settings: glycan notation: IUPAC condensed, linker removed; mutation: Y104F
# How it was run: as §1
# [8] = biological target: Glc(b1-3)Glc(b1-3)Glc(b1-3)Glc(b1-3)Glc(b1-3)Glc; settings: glycan notation: IUPAC condensed, linker removed; mutation: Y104F
# How it was run: as §1
# Man(a1-3)Man(b1-4)GlcNAc = settings: glycan notation: IUPAC condensed, linker removed; mutation: Y104F
# How it was run: as §1
# [9] = biological target: Xyl(b1-2)[Man(a1-3)][Man(a1-6)]Man(b1-4)GlcNAc(b1-4)GlcNAc; settings: glycan notation: IUPAC condensed, linker removed; mutation: Y104F
# How it was run: as §1
# Glc(a1-2)Glc = settings: glycan notation: IUPAC condensed, linker removed
# How it was run: as §1
# Glc(a1-3)Glc(a1-3)Glc = settings: glycan notation: IUPAC condensed, linker removed
# How it was run: as §1
# [10] = biological target: Glc(a1-3)Glc(a1-3)Glc(a1-3)Glc(a1-3)Glc(a1-3)Glc; settings: glycan notation: IUPAC condensed, linker removed
# How it was run: as §1
# Glc(b1-2)Glc = settings: glycan notation: IUPAC condensed, linker removed
# How it was run: as §1
# [11] = biological target: Glc(b1-3)Glc(b1-3)Glc(b1-3)Glc(b1-3)Glc(b1-3)Glc(b1-3)Glc(b1-3)Glc; settings: glycan notation: IUPAC condensed, linker removed
# How it was run: as §1
# [12] = biological target: Glc(b1-3)Glc(b1-3)[Glc(b1-6)]Glc(b1-3)Glc(b1-3)Glc(b1-3)Glc(b1-3)Glc(b1-3)Glc(b1-3)Glc; settings: glycan notation: IUPAC condensed, linker removed
# How it was run: as §1
# [13] = biological target: Glc(b1-3)[Glc(b1-6)]Glc(a1-3)Glc(b1-3)[Glc(b1-6)]Glc; settings: glycan notation: IUPAC condensed, linker removed
# How it was run: as §1
# [14] = biological target: Glc(b1-4)Glc(b1-4)Glc(b1-4)Glc(b1-3)Glc; settings: glycan notation: IUPAC condensed, linker removed
# How it was run: as §1
# [15] = biological target: Glc(b1-6)Glc(b1-6)Glc(b1-6)Glc(b1-6)Glc(b1-6)Glc(b1-6)Glc(b1-6)Glc(b1-6)Glc(b1-6)Glc(b1-6)Glc(b1-6)Glc(b1-6)Glc(b1-6)Glc(b1-6)Glc; settings: glycan notation: IUPAC condensed, linker removed
# How it was run: as §1
# [16] = biological target: Glc(a1-6)Glc(a1-6)Glc(a1-6)Glc(a1-6)Glc(a1-6)Glc; settings: glycan notation: IUPAC condensed, linker removed
# How it was run: as §1
# Glc(b1-2)Glc(b1-2)Glc = settings: glycan notation: IUPAC condensed, linker removed
# How it was run: as §1
# [17] = biological target: Glc(b1-2)Glc(b1-2)Glc(b1-2)Glc(b1-2)Glc(b1-2)Glc(b1-2)Glc(b1-2)Glc(b1-2)Glc; settings: glycan notation: IUPAC condensed, linker removed
# How it was run: as §1
# [18] = biological target: Glc(b1-3)Glc(b1-3)Glc(b1-3)Glc(b1-3)Glc(b1-3)Glc(b1-3)[Glc(b1-6)]Glc(b1-3)Glc(b1-3)Glc; settings: glycan notation: IUPAC condensed, linker removed
# How it was run: as §1
# [19] = biological target: Glc(b1-4)Glc(b1-4)Glc(b1-3)Glc(b1-4)Glc(b1-4)Glc(b1-3)Glc; settings: glycan notation: IUPAC condensed, linker removed
# How it was run: as §1
# Glc(b1-6)Glc(b1-6)Glc = settings: glycan notation: IUPAC condensed, linker removed
# How it was run: as §1
# [20] = biological target: Man(b1-4)Man(b1-4)Man(b1-4)Man(b1-4)Man; settings: glycan notation: IUPAC condensed, linker removed
# How it was run: as §1
binder,measurement,setting,value
B1,glycan array binding signal (z-score),[1]; mutation: D151N,-0.565
same,glycan array binding signal (z-score),[2],-0.44
same,glycan array binding signal (z-score),[3],-0.565
same,glycan array binding signal (z-score),[4],-0.565
same,glycan array binding signal (z-score),[5],5.03
B2,glycan array binding signal (z-score),[1]; mutation: Y104F,-0.485
same,glycan array binding signal (z-score),[6],-0.485
same,glycan array binding signal (z-score),[7],-0.485
same,glycan array binding signal (z-score),[8],2.84
same,glycan array binding signal (z-score),Man(a1-3)Man(b1-4)GlcNAc,0.015
same,glycan array binding signal (z-score),[9],-0.331
B3,glycan array binding signal (z-score),Glc(a1-2)Glc,-0.981
same,glycan array binding signal (z-score),Glc(a1-3)Glc(a1-3)Glc,-0.977
same,glycan array binding signal (z-score),[10],-0.941
same,glycan array binding signal (z-score),Glc(b1-2)Glc,-0.411
same,glycan array binding signal (z-score),[11],2.06
same,glycan array binding signal (z-score),[12],2.2
same,glycan array binding signal (z-score),[13],2.44
same,glycan array binding signal (z-score),[14],1.17
same,glycan array binding signal (z-score),[15],-0.119
B4,glycan array binding signal (z-score),Glc(a1-2)Glc,-0.143
same,glycan array binding signal (z-score),[16],-0.143
same,glycan array binding signal (z-score),Glc(b1-2)Glc(b1-2)Glc,-0.143
same,glycan array binding signal (z-score),[17],-0.143
same,glycan array binding signal (z-score),[18],0.047
same,glycan array binding signal (z-score),[19],4.62
same,glycan array binding signal (z-score),Glc(b1-6)Glc(b1-6)Glc,-0.143
same,glycan array binding signal (z-score),[20],0.04
